The source of these data is PubChem BioAssay (Tox21).

Unmarked numbers belong to inactive results. Inconclusive results are not listed. Calls of active or inactive are those of the source. Unless noted, the call rests on the fitted dose curve; in most records, active means well fitted curve in the direction sought with a large enough effect in the repeat runs; inconclusive means weak or mixed curves; inactive means no such curve, though single readings can be large; an effect the other way counts as inactive or inconclusive.

For experiment [1], the target named is Thyrotropin receptor (Homo sapiens) (UniProt P16473). As to the kind of experiment: qHTS assay to identify small molecule antagonists of the thyroid stimulating hormone receptor (TSHR) signaling pathway (AID 1259385; calls by dose curve; further: nearly all actives have a fitted effect of over 20% in size). The gist of the method:
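TSHR-HEK293 cells were plated and held 18 h at 37C/5% CO2, then given compound plus Ro20-1724 and stimulated with TSH at 1.5 ng/mL final. After 30 min at room temperature, cAMP was detected with cAMP-d2/anti-cAMP-cryptate (1 h) by fluorescence.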

Experiment [2] can be described thus: qHTS assay to identify small molecule agonists of the estrogen receptor alpha (ER-alpha) signaling pathway in the presence of an antagonist - cell viability counter screen (AID 1259386).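 Further: series mostly up to about 92 µM; cells exposed to compounds for 22 h at 37 °C before the viability read; nearly all actives have a fitted effect of over 30% in size.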 The procedure, abridged:
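ICI-182,780 at 10.0nM final accompanies the compound titration (15 concentrations, 22hr, 37C) on VM7Luc4E2 cells. The CellTiter-Fluor fluorescence readout runs in the same wells as the luciferase assay.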
In general terms: In qHTS, concentration-response curves come from the screen itself.

Experiment [3] has as its target Progesterone receptor (Homo sapiens) (UniProt P06401). As to the kind of experiment: qHTS assay to identify small molecule agonists of the progesterone receptor (PR) signaling pathway (AID 1346784; calls by dose curve; further: nearly all actives have a fitted effect of over 30% in size). The gist of the method:
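The screen uses PR-UAS-bla HEK 293T cells in charcoal-stripped serum (2%). Compounds are applied for 16 hr at 37C after a 6 hr pre-incubation, and reporter activity is detected with a FRET beta-lactamase substrate after 2 hr at room temperature.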

Experiment [4] has the same target. As to the kind of experiment: qHTS assay to identify small molecule antagonists of the progesterone receptor (PR) signaling pathway (AID 1346795; active means well fitted inhibition curve with a large enough effect in the signal ratio in the repeat runs, not every such curve was filed as active; the % refers to the signal ratio). The procedure, abridged: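 After 6 hr plating at 37C in 2% stripped-serum medium, PR-UAS-bla HEK293T cells got compounds, then 1 nM R5020. Sixteen hours later, LiveBLAzer substrate was applied for 2 hr at room temperature and fluorescence was recorded.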

Experiment [5] in a line: qHTS assay to identify small molecule antagonists of the progesterone receptor (PR) signaling pathway - cell viability counter screen (AID 1346798). Further: series mostly up to about 92 µM; nearly all actives have a fitted effect of over 50% in size. The gist of the method:
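Viability was determined by ATP-based luminescence (CellTiter-Glo) in PR-UAS-bla HEK293T cells cultured in 2% charcoal-stripped serum and incubated 16 hr with compounds under R5020 stimulation.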

Experiment [6] is described as follows: qHTS assay to identify small molecule agonists of the progesterone receptor (PR) signaling pathway - cell viability counter screen (AID 1346799; calls by dose curve; further: nearly all actives have a fitted effect of over 45% in size). The procedure, abridged:
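Viability was scored by ATP luminescence (CellTiter-Glo, 30 min, room temperature) in the same wells used for the reporter readout, after 16 hr compound exposure of PR-UAS-bla HEK293T cells.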

A short description of experiment [7]: qHTS assay to identify small molecule antagonists of the TGF-beta/Smad signaling pathway - cell viability counter screen (AID 1346824). Further: nearly all actives have a fitted effect of over 50% in size. The gist of the method: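 SBE-bla HEK 293T cells were plated overnight at 37 C, then given compounds in DMSO plus TGF-beta1 (added as 0.25 ng/mL solution) for 5 hr. After the bla read, CellTiter-Glo was added to the same wells and luminescence read after 30 min at room temperature.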

A short description of experiment [8]: qHTS assay to identify small molecule agonists of the TGF-beta/Smad signaling pathway - cell viability counter screen (AID 1346829). Further: top concentration of the series differs between compounds; nearly all actives have a fitted effect of over 45% in size. The gist of the method: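 HEK 293T SBE-bla line, 5 hr compound exposure at 37 C, multiplexed CellTiter-Glo viability read by luminescence.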
The nature of experiment [9]: qHTS assay to identify small molecule agonists of the TGF-beta/Smad signaling pathway (AID 1346859; active means well fitted activation curve with a large enough effect in the signal ratio in the repeat runs, not every such curve was filed as active; the % refers to the signal ratio; further: series mostly up to about 77 µM). The procedure, abridged: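 Dual-wavelength fluorescence (460/530 nm emission) quantified beta-lactamase expression under the Smad binding element in HEK 293T cells following 5 hr compound treatment at 37 C.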
The target of experiment [10] is Thyrotropin-releasing hormone receptor (Homo sapiens) (UniProt P34981). As to the kind of experiment: qHTS assay to identify small molecule antagonists of the thyrotropin-releasing hormone receptor (TRHR) signaling pathway (AID 1346877; active means well fitted inhibition curve with a large enough effect in the repeat runs, not every such curve was filed as active; further: series mostly up to about 51 µM). The procedure, abridged: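 Screening used HEK293 cells engineered with TRHR, with a brief 5 min room-temperature compound exposure preceding addition of TRH to 1 nM. The read-out was kinetic calcium-dye fluorescence, concentration-response from 15 doses in triplicate.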

Experiment [11] shares this target. As to the kind of experiment: qHTS assay to identify small molecule agonists of the thyrotropin-releasing hormone receptor (TRHR) signaling pathway (AID 1346891; calls by dose curve;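 further: HEK293 cells expressing TRHR with calcium dye readout; series mostly up to about 58 µM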). The procedure, abridged: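 Kinetic fluorescence (3 min, 1 s intervals) reported intracellular calcium after compound transfer onto TRHR-Hek293 cells pre-loaded with dye for 2 h at 37 °C.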
Experiment [12] in a line: Human pregnane X receptor (PXR) small molecule agonists, qHTS cell viability counter screen (AID 1346977). Further: nearly all actives have a fitted effect of over 50% in size. The procedure, abridged:
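HepG2 cells stably carrying the PXR-Luc reporter are cultured with 5% charcoal-stripped FBS and treated with compounds for 24hr. CellTiter-Fluor is added at 23hr and fluorescence is read after 1hr.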

Experiment [13] in a line: Caspase-3/7 induction in CHO-K1 cells by small molecules, qHTS cell viability counter screen (AID 1346979). Further: nearly all actives have a fitted effect of over 35% in size. The gist of the method:
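Seeding: 1,500 CHO-K1 cells/well. Rest: 5hr, 37C. Treatment: compounds in DMSO, 16hr. Read: CellTiter-Fluor, 1hr, fluorescence.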

The nature of experiment [14]: Caspase-3/7 induction in CHO-K1 cells by small molecules, qHTS assay (AID 1346980). Further: nearly all actives have a fitted effect of over 15% in size. The gist of the method: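 Wild-type cells were seeded at 1,500 per well and settled 5 hr at 37 C, 5% CO2, then exposed to DMSO-dissolved compounds for 17 hr. Caspase-Glo 3/7 reagent was added, and luminescence was read after 30min at room temperature.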
Experiment [15] is described as follows: Caspase-3/7 induction in HepG2 cells by small molecules, qHTS cell viability counter screen (AID 1346981). Further: series mostly up to about 92 µM; nearly all actives have a fitted effect of over 30% in size. The gist of the method:
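Multiplexed with the caspase-3/7 assay: HepG2 cells, 16 hr compound treatment, CellTiter-Fluor viability detection by fluorescence.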

Experiment [16] has as its target Nuclear receptor subfamily 1 group I member 2 (Homo sapiens) (UniProt O75469). Kind of experiment: Human pregnane X receptor (PXR) small molecule agonists, qHTS assay (AID 1346982). Further: nearly all actives have a fitted effect of over 35% in size. Further: potency means the concentration at half of the fitted maximal effect. The procedure, abridged:
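We seeded PXR-Luc HepG2 cells in assay medium containing 5% charcoal-stripped FBS, added compounds 5 hr later, incubated 24 hr, and read luminescence with ONE-Glo reagent.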

Experiment [17] is described as follows: Caspase-3/7 induction in HepG2 cells by small molecules, qHTS assay (AID 1346978). Further: nearly all actives have a fitted effect of over 15% in size. The procedure, abridged: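 Wild-type HepG2 cells (2,000/well) were settled 5 h at 37 C, 5% CO2, then exposed to compounds in DMSO for 17 h. Caspase-3/7 activity was read by luminescence 30 min after adding Caspase-Glo 3/7 reagent at room temperature.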

Progesterone receptor (Homo sapiens), sequence (P06401 whole entry, looked up): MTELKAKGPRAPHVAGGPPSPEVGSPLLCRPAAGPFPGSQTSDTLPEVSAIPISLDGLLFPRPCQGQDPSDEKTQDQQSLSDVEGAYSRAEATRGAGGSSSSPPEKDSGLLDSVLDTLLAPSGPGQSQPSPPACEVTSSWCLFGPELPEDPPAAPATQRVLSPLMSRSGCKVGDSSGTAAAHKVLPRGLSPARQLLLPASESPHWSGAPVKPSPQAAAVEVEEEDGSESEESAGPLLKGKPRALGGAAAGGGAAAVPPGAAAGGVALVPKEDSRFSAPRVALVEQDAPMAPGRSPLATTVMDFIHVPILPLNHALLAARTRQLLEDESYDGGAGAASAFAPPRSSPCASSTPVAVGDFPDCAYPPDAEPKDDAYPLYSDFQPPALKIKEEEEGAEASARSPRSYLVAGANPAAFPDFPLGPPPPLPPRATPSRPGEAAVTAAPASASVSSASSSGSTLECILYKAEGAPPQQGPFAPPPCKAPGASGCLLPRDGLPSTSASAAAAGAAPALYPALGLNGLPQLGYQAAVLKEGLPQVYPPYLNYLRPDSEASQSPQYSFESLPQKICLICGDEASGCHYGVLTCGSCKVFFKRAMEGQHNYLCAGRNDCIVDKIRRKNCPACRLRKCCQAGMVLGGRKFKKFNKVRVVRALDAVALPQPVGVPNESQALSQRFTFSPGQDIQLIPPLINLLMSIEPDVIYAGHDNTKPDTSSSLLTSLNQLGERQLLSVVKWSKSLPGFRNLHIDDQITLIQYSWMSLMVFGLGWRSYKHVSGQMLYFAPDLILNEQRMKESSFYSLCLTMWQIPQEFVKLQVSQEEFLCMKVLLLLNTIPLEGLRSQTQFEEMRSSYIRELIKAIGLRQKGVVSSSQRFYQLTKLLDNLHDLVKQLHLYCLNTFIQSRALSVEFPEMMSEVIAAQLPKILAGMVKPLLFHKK
Nuclear receptor subfamily 1 group I member 2 (Homo sapiens), sequence (O75469 whole entry, looked up): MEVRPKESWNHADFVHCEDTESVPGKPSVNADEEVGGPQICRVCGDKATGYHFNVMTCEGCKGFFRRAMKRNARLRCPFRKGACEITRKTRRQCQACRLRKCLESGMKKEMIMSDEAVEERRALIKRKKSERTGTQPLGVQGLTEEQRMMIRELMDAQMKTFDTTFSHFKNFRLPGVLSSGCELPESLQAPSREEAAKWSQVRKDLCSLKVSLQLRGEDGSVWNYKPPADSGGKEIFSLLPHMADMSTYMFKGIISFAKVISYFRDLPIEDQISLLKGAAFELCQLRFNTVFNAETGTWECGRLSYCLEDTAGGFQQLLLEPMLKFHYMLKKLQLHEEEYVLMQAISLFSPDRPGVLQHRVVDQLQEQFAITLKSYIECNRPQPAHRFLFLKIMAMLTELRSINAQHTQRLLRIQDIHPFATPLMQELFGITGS
Thyrotropin receptor (Homo sapiens), sequence (P16473 whole entry, looked up): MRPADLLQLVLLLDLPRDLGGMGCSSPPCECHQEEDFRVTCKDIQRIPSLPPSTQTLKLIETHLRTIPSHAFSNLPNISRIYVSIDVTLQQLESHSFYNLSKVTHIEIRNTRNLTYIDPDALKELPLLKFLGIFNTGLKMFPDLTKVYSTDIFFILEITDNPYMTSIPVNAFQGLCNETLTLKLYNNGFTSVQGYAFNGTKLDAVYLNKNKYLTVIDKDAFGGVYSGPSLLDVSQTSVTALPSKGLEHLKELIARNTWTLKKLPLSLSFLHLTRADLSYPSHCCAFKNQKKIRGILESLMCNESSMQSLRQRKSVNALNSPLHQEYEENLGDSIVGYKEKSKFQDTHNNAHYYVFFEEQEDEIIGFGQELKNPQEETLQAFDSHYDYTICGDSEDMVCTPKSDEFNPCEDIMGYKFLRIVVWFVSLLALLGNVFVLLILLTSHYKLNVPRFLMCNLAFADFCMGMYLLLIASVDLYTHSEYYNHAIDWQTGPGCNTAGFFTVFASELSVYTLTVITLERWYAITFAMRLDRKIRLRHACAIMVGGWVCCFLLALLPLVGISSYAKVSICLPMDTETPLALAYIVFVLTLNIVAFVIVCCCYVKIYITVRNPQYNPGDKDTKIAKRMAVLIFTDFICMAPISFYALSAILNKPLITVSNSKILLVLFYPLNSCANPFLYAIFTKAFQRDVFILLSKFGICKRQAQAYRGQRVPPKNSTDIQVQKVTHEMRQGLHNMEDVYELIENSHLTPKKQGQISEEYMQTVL
Thyrotropin-releasing hormone receptor (Homo sapiens), sequence (P34981 whole entry, looked up): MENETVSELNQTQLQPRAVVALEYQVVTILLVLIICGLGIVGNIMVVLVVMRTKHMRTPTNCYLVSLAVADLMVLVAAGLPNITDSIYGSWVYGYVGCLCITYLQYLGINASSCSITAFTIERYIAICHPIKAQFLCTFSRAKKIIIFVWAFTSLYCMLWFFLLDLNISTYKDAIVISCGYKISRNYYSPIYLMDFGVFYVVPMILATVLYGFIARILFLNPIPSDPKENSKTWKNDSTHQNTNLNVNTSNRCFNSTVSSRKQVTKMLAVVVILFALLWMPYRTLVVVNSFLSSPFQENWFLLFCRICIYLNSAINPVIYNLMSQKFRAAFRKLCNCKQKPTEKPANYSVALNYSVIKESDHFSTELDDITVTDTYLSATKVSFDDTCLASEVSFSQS

Turning to `CN1C(=O)N(C)C(O)C1O` (stereo unspecified), the Potency entry in experiment [1], in experiment [2], in [3], in [4], in [5] and in experiment [6] was “inactive” in each case. Moreover, the Potency entry in [7], in experiment [12], in experiment [13], in experiment [15] and in experiment [16] was “inactive” each time. Also, the compound was called inactive in experiment [8], in experiment [9], in experiment [10], in experiment [11] and in experiment [14].
In the case of `O=C1CCCN1C1CCCCC1`, the Potency entry in experiment [1], in experiment [2], in [3], in experiment [4], in [5] and in [6] was “inactive” throughout. For the same compound, the Potency result in [7], in experiment [12], in experiment [17], in [13], in experiment [15] and in experiment [16] was “inactive” each time. Besides, the call in experiment [8], in experiment [9], in experiment [10], in experiment [11] and in experiment [14] was inactive.
Turning to `CC(C)=CCCC(C)CC(=O)O` (stereo unspecified), the Potency result in [1], in experiment [2], in experiment [3], in experiment [4], in experiment [5] and in experiment [6] was “inactive” in each case. The Potency result in experiment [7], in experiment [12], in experiment [17] and in experiment [16] was “inactive” in each case. Also, the outcome in experiment [8], in experiment [9], in [10], in experiment [11] and in experiment [14] was inactive.
Consider `O=C(O)CCCl`, for which the Potency result in [1], in experiment [2], in [3], in experiment [4], in experiment [5] and in experiment [6] was “inactive” each time. Also, the Potency result in experiment [7], in [12], in experiment [17], in experiment [13] and in experiment [15] was “inactive” throughout. Moreover, the compound was called inactive in [8], in experiment [9], in [10], in experiment [11] and in [14]. Moreover, in experiment [16], the Potency is 61.9 µM (active).
In the case of `C/C=C(\C)C#N`, the Potency entry in [1], in [2], in experiment [3], in [4], in experiment [5] and in experiment [6] was “inactive” each time. Besides, the Potency entry in experiment [7], in [12], in experiment [17], in [13], in experiment [15] and in [16] was “inactive” throughout. Besides, the outcome in experiment [8], in experiment [9], in experiment [10], in experiment [11] and in experiment [14] was inactive.
Consider `OC1CCCCC1c1ccccc1` (stereo unspecified), for which the Potency entry in experiment [1], in [2], in experiment [3], in experiment [4], in experiment [5] and in [6] was “inactive” each time. The Potency result in experiment [7], in experiment [12], in [17], in [13], in experiment [15] and in experiment [16] was “inactive” each time. The compound was classed as inactive in [8], in [9], in experiment [10], in experiment [11] and in [14].
As for `Cc1cnc(NS(=O)(=O)c2ccc(N)cc2)nc1`, the Potency result in experiment [1], in experiment [2], in experiment [3], in experiment [4], in [5] and in [6] was “inactive” each time. Further, the Potency entry in experiment [7], in [12], in [17], in [13], in experiment [15] and in experiment [16] was “inactive” throughout. In addition, the outcome in experiment [8], in experiment [9], in experiment [10], in experiment [11] and in experiment [14] was inactive.
